Inconclusive results are not listed. A call without a number means that no potency is given here. The source made the active and inactive calls. Unless noted, calls come from the whole dose curve.
Potency is the fitted concentration of half-maximal effect.

Test system in one assay: not listed separately
Nature of the assay: qHTS for Inhibitors of the Functional Ribonucleoprotein Complex (vRNP) of Lymphocytic Choriomeningitis Arenaviruses (LCMV): Viability assay - alamar blue signal for LCMV Primary Screen (AID 1347085; calls by dose curve; tested in HEK293 reporter line; note: nearly all actives have a fitted effect of over 80% in size). The note with it: alamar blue viability counter-screen, LCMV vRNP screen cells; series mostly up to 57.5 µM. On the technique in general: In qHTS, concentration-response curves come from the screen itself.
`CC(=O)Oc1ccc2c(=O)c(-c3ccccc3)c(C)oc2c1`: the Potency entry is “inactive”.
Same read-out and setting: the same measure for `CCCCCOC(=O)CCC`: “inactive”; for `C=C(C)[C@@H]1CC[C@@H](C)C[C@@H]1O`: “inactive”; for `CCCCOC(=O)C(=O)OCCCC`: “inactive”.
On the same count and under the same terms, the same measure for `CCC(C)(O)C(=O)N[C@H]1CCCN1C(=O)/C=C/c1ccccc1` (stereo partly drawn): “inactive”; for `CC(C)N(CCCNC(=O)Nc1ccc(C(C)(C)C)cc1)C[C@H]1O[C@@H](n2cc(Br)c3c(N)ncnc32)[C@H](O)[C@H]1O`: “inactive”.
On the same count and under the same terms, in the case of `C=C1C(=O)OC2C=C(C)CCC=C(C)CCC12` (stereo not drawn) it was “inactive”; in that of `CNCC(=O)O`, “inactive”.
Regarding `COc1ccc(C[C@@H]2c3cc(O)c(OC)cc3CCN2C)cc1O`, the Potency entry is “inactive”.
For `COc1c2c(cc3oc(CO[C@@H]4O[C@H](CO)[C@@H](O)[C@H](O)[C@H]4O)cc(=O)c13)O[C@H](C(C)(C)O)C2`, the Potency entry is “inactive”.
For `COC(=O)/C=C\C(=O)O`, the Potency result was “inactive”.
As for `CC(C)=C[C@H]1C[C@H](C)[C@H]2CC[C@H](C)c3c(O[C@@H]4OC[C@@H](O)[C@H](O)C4O)c(O)c(C)c1c32` (stereo partly drawn), the Potency result is “inactive”.
For `COc1cc2c(cc1OC)[C@@H]1Cc3cc4c(cc3[C@H](C2)N1C)OCO4`, the Potency entry was “inactive”.
The same measure, in the same setting: in the case of `COc1c2c(c(CCC(=O)O)c3c1C=CC(C)(C)O3)OC(C)(C)C=C2` it was “inactive”; in that of `O=C(O)CCCCCCCCCC(=O)O`, “inactive”; in that of `CC[C@H](C)C(=O)N[C@H]1CCCN1C(=O)/C=C/c1ccccc1`, “inactive”.
On the same count and under the same terms, in the case of `CC1=CC23C(=O)C(C=C(CO)[C@@H](O)[C@]2(O)[C@H]1O)[C@H]1[C@@H](C[C@H]3C)C1(C)C` (stereo partly drawn) it was “inactive”.
Same read-out and setting: the same measure for `CCn1c(-c2nonc2N)nc2cncc(CNC3CCNCC3)c21`: 24.3 µM (active).
For the molecule `O=c1[nH]c(O)c(/C=C2\C=Nc3ccccc32)[nH]1`, the Potency entry was “inactive”.
Same read-out and setting: in the case of `C=C[C@]1(C)Cc2occ(C)c2C[C@H]1C(=C)C(=O)O` it was “inactive”; in that of `COc1ccc(CO)cc1`, “inactive”.
Still for that read-out and setting: in the case of `S=C(NCc1ccccc1)NCc1ccccc1` it was “inactive”; in that of `CC1C(=O)OC2C1CCC1(C)CCC(=O)C(C)C21` (stereo not drawn), “inactive”; in that of `CCC(=O)OCCC(C)CCC=C(C)C` (stereo not drawn), “inactive”.
Same read-out and setting: in the case of `Nc1nc(N)c2[nH]cnc2n1` it was “inactive”.
As to `CN1C2CCC1CC(OC(=O)c1cccc(O)c1)C2` (stereo not drawn), the Potency result is “inactive”.
Same read-out and setting: in the case of `COc1cc(N2CCN(C)CC2)ccc1Nc1nc(N)c(C(=O)c2c(Cl)cccc2Cl)s1` it was “inactive”; in that of `NC(C(=O)O)C1ON=C(Cl)C1O` (stereo not drawn), “inactive”.
For the molecule `CC1(C)C2=CCCC(C)(C)[C@]23CC[C@H]1C3`, the Potency result is “inactive”.
The same measure, in the same setting: in the case of `CCN1CC2(COC(=O)c3ccccc3N)CCC(OC)C34C5CC6C(OC)CC(O)(C5C6OC)C(O)(C(OC)C23)C14` (stereo not drawn) it was “inactive”; in that of `NCCC(=O)c1ccccc1N`, “inactive”.
Turning to `Cn1c2c(c(=O)c3ccccc31)CCC(C)(C)O2`, the Potency entry is “inactive”.
On the same count and under the same terms, the same measure for `CC1(C)C[C@H]2C3=CCC4[C@@]5(C)CC[C@H](O)[C@](C)(CO)C5CC[C@@]4(C)[C@]3(C)C[C@H]3O[C@@H]1[C@H](O)[C@]32CO` (stereo partly drawn): “inactive”; for `COc1cc2cc(Oc3ccc4ccc(=O)oc4c3)c(=O)oc2cc1O[C@@H]1O[C@H](CO)[C@@H](O)[C@H](O)[C@H]1O`: “inactive”.
Same read-out and setting: the same measure for `CCN1CCC(n2cc(CNc3cc(Cl)c4ncc(C#N)c(Nc5ccc(F)c(Cl)c5)c4c3)nn2)CC1`: “inactive”; for `CSCCCN=C=S`: “inactive”; for `CCCC(C)C(O)CC` (stereo not drawn): “inactive”.
The same measure, in the same setting: in the case of `CCCCN` it was “inactive”.
`C=C(CO)CC1CC(O)[C@]2(C)OC3CC4OC5C[C@]6(C)O[C@]7(C)CCC8OC9C[C@]%10(C)OC%11C(C)=CC(=O)OC%11CC%10OC9C[C@@H](C)C8OC7CC6O[C@]5(C)C/C=C\C4OC3CC2O1` (stereo partly drawn): the Potency entry is “inactive”.

The target in the next assay is Nucleoprotein (Lymphocytic choriomeningitis virus (strain Armstrong)) (UniProt P09992). The assay is described as follows: qHTS for Inhibitors of the Functional Ribonucleoprotein Complex (vRNP) of Lymphocytic Choriomeningitis Arenaviruses (LCMV): LCMV Primary Screen - GLuc reporter signal (AID 1347086). Note: nearly all actives have a fitted effect of over 70% in size. The settings on record: LCMV minigenome vRNP cell assay, Gaussia luciferase reporter; series mostly up to 57.5 µM.
Sequence of Nucleoprotein (Lymphocytic choriomeningitis virus (strain Armstrong)) (P09992 whole entry, looked up): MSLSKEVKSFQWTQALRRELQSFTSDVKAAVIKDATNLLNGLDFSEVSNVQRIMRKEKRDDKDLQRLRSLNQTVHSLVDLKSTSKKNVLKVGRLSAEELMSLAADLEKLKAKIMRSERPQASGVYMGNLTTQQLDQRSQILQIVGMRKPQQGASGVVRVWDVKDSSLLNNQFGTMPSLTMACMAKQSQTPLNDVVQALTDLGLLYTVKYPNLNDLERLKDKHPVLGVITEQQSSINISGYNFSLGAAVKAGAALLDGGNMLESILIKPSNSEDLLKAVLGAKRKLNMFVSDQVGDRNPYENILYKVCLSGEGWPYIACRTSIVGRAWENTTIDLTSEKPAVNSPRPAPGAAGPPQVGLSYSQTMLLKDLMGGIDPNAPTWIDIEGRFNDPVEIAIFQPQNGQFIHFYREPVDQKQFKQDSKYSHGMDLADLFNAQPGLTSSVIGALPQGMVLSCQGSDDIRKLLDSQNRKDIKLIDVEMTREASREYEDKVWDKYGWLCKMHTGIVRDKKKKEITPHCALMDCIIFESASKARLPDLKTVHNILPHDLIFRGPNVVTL
Take `CC(=O)Oc1ccc2c(=O)c(-c3ccccc3)c(C)oc2c1`: the Potency result is “inactive”.
On the same count and under the same terms, in the case of `CCCCCOC(=O)CCC` it was “inactive”.
Same read-out and setting: in the case of `C=C(C)[C@@H]1CC[C@@H](C)C[C@@H]1O` it was “inactive”.
Consider `CCCCOC(=O)C(=O)OCCCC`, for which the Potency entry is “inactive”.
The same measure, in the same setting: in the case of `CCC(C)(O)C(=O)N[C@H]1CCCN1C(=O)/C=C/c1ccccc1` (stereo partly drawn) it was “inactive”.
On the same count and under the same terms, the same measure for `CC(C)N(CCCNC(=O)Nc1ccc(C(C)(C)C)cc1)C[C@H]1O[C@@H](n2cc(Br)c3c(N)ncnc32)[C@H](O)[C@H]1O`: “inactive”; for `C=C1C(=O)OC2C=C(C)CCC=C(C)CCC12` (stereo not drawn): “inactive”.
Same read-out and setting: in the case of `CNCC(=O)O` it was “inactive”.
With `COc1ccc(C[C@@H]2c3cc(O)c(OC)cc3CCN2C)cc1O`, the Potency entry is “inactive”.
Still for that read-out and setting: in the case of `COc1c2c(cc3oc(CO[C@@H]4O[C@H](CO)[C@@H](O)[C@H](O)[C@H]4O)cc(=O)c13)O[C@H](C(C)(C)O)C2` it was “inactive”; in that of `COC(=O)/C=C\C(=O)O`, “inactive”; in that of `CC(C)=C[C@H]1C[C@H](C)[C@H]2CC[C@H](C)c3c(O[C@@H]4OC[C@@H](O)[C@H](O)C4O)c(O)c(C)c1c32` (stereo partly drawn), “inactive”.
On to `COc1cc2c(cc1OC)[C@@H]1Cc3cc4c(cc3[C@H](C2)N1C)OCO4`, for which the Potency result was “inactive”.
Same read-out and setting: in the case of `COc1c2c(c(CCC(=O)O)c3c1C=CC(C)(C)O3)OC(C)(C)C=C2` it was “inactive”; in that of `O=C(O)CCCCCCCCCC(=O)O`, “inactive”.
On the same count and under the same terms, in the case of `CC[C@H](C)C(=O)N[C@H]1CCCN1C(=O)/C=C/c1ccccc1` it was “inactive”; in that of `CC1=CC23C(=O)C(C=C(CO)[C@@H](O)[C@]2(O)[C@H]1O)[C@H]1[C@@H](C[C@H]3C)C1(C)C` (stereo partly drawn), “inactive”.
Same read-out and setting: in the case of `CCn1c(-c2nonc2N)nc2cncc(CNC3CCNCC3)c21` it was 38.5 µM (active).
Regarding `O=c1[nH]c(O)c(/C=C2\C=Nc3ccccc32)[nH]1`, the Potency entry is “inactive”.
Same read-out and setting: in the case of `C=C[C@]1(C)Cc2occ(C)c2C[C@H]1C(=C)C(=O)O` it was “inactive”.
Same read-out and setting: in the case of `COc1ccc(CO)cc1` it was “inactive”; in that of `S=C(NCc1ccccc1)NCc1ccccc1`, “inactive”.
With `CC1C(=O)OC2C1CCC1(C)CCC(=O)C(C)C21` (stereo not drawn), the Potency entry is “inactive”.
The same measure, in the same setting: the same measure for `CCC(=O)OCCC(C)CCC=C(C)C` (stereo not drawn): “inactive”; for `Nc1nc(N)c2[nH]cnc2n1`: “inactive”; for `CN1C2CCC1CC(OC(=O)c1cccc(O)c1)C2` (stereo not drawn): “inactive”.
On to `COc1cc(N2CCN(C)CC2)ccc1Nc1nc(N)c(C(=O)c2c(Cl)cccc2Cl)s1`, for which the Potency result was “inactive”.
On the same count and under the same terms, in the case of `NC(C(=O)O)C1ON=C(Cl)C1O` (stereo not drawn) it was “inactive”; in that of `CC1(C)C2=CCCC(C)(C)[C@]23CC[C@H]1C3`, “inactive”.
Same read-out and setting: in the case of `CCN1CC2(COC(=O)c3ccccc3N)CCC(OC)C34C5CC6C(OC)CC(O)(C5C6OC)C(O)(C(OC)C23)C14` (stereo not drawn) it was “inactive”.
The same measure, in the same setting: in the case of `NCCC(=O)c1ccccc1N` it was “inactive”; in that of `Cn1c2c(c(=O)c3ccccc31)CCC(C)(C)O2`, “inactive”; in that of `CC1(C)C[C@H]2C3=CCC4[C@@]5(C)CC[C@H](O)[C@](C)(CO)C5CC[C@@]4(C)[C@]3(C)C[C@H]3O[C@@H]1[C@H](O)[C@]32CO` (stereo partly drawn), “inactive”.
Regarding `COc1cc2cc(Oc3ccc4ccc(=O)oc4c3)c(=O)oc2cc1O[C@@H]1O[C@H](CO)[C@@H](O)[C@H](O)[C@H]1O`, the Potency result was “inactive”.
Still for that read-out and setting: the same measure for `CCN1CCC(n2cc(CNc3cc(Cl)c4ncc(C#N)c(Nc5ccc(F)c(Cl)c5)c4c3)nn2)CC1`: “inactive”.
Take `CSCCCN=C=S`: the Potency result is “inactive”.
As to `CCCC(C)C(O)CC` (stereo not drawn), the Potency result was “inactive”.
With `CCCCN`, the Potency result is “inactive”.
Still for that read-out and setting: in the case of `C=C(CO)CC1CC(O)[C@]2(C)OC3CC4OC5C[C@]6(C)O[C@]7(C)CCC8OC9C[C@]%10(C)OC%11C(C)=CC(=O)OC%11CC%10OC9C[C@@H](C)C8OC7CC6O[C@]5(C)C/C=C\C4OC3CC2O1` (stereo partly drawn) it was “inactive”.

For the origin of these results see PubChem BioAssay (NCATS).
